Common to all, as to type: functional
Assay [1] addresses Solute carrier family 2, facilitated glucose transporter member 1 (Homo sapiens) (UniProt P11166). Nature of the assay: ST_JUDE_LEISH: Cytotoxicity at 2uM final concentration against transgenic Leishmania Mexicana promastigotes LmGLUT1 that are glucose transport deficient and complemented with the human glucose transporter GLUT1. Activity is measured by DNA content using SYBR green in vitro.

Assay [2] deals with Hexose transporter 1 (Plasmodium falciparum) (UniProt O97467). Put plainly: ST_JUDE_LEISH: Cytotoxicity at 2uM final concentration against transgenic Leishmania Mexicana promastigotes LmPfHT that are glucose transport deficient and complemented with the Plasmodium falciparum hexose transporter. Activity is measured by DNA content using SYBR green in vitro.
Assay [3] deals with Glucose transporter (Leishmania mexicana) (UniProt O61059). Nature of the assay: ST_JUDE_LEISH: Cytotoxicity at 2uM final concentration against transgenic Leishmania Mexicana promastigotes LmGT2 that are glucose transport deficient and complemented with the L. Mexicana glucose transporter 2. Activity is measured by DNA content using SYBR green in vitro.

Sequence of Solute carrier family 2, facilitated glucose transporter member 1 (Homo sapiens) (P11166 whole entry): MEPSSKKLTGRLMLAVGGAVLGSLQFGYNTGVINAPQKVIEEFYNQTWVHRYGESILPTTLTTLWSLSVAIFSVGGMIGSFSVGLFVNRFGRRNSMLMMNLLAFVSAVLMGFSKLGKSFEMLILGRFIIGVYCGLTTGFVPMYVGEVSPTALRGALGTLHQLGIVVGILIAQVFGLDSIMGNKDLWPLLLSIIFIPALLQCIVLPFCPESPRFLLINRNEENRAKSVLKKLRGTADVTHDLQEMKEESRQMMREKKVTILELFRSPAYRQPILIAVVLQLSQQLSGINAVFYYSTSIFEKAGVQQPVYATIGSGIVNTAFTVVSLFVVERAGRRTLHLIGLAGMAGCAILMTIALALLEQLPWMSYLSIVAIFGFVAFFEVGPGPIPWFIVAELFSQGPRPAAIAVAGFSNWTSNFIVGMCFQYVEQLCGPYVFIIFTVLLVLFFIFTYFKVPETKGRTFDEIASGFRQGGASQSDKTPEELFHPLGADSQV

For `CC1(C)NC(N)=NC(=N)N1OCc1cc(Cl)cc2c1OCOC2`, the inhibition in assay [1] was 2.73%; in assay [2] it was -0.07%; in assay [3] it was 0.71%.
Taken in the same sequence, the figures for `O=C(Nc1cccc(-c2ccc(CN3CCCC3)cc2)c1)c1cccc(F)c1` were -0.49%, 1.18% and 0.62%.
Taken in the same sequence, the figures for `CC(Sc1nc(-c2ccccc2)c(-c2ccccc2)o1)C(=O)NC1CC1` (stereo unspecified) were -2%, 1.75% and 0.3%.
Taken in the same sequence, the figures for `C=CCn1cc(C2CCN(CCCCNC(=O)c3sc(-c4ccc(C(F)(F)F)cc4)nc3CO)CC2)c2cc(OC)ccc21` were 1.93%, 3.91% and 4.35%.
`CC1CCCCN1CCCNc1ncc2c(-c3ccc(NC(=O)Nc4cc(C(F)(F)F)ccc4F)c(F)c3)nn(C)c2n1` (stereo unspecified): the inhibition is 1.38% in assay [1], -0.99% in assay [2] and 0.83% in assay [3].
Taken in the same sequence, the figures for `CCOc1ccc2[nH]c(C)cc(=NN=Cc3cccnc3)c2c1` were 8.63%, 6.06% and 7.76%.
Taken in the same sequence, the figures for `COc1cc(CNC[C@@H](O)[C@H](Cc2ccccc2)NC(=O)c2cc(C3CCCC3)cc(N3CCCC3=O)c2)cc(OC)c1` were 2.44%, 5.82% and -1.06%.
Take `CN(C)CCOc1cc(NC(=O)Nc2ccc(Oc3ccccc3)cc2)ccc1I`: the inhibition in assay [1] is 1.79%; in assay [2], 1.64%; in assay [3], -1.47%.
Taken in the same sequence, the figures for `O=C(N[C@@H](Cc1ccccc1)C(=O)NCCN1CCCC1)c1ccc(O)c(-c2ccc(Cl)c(Cl)c2)c1` were 7.15%, 3.32% and 6.16%.
Taken in the same sequence, the figures for `NCC1(c2nc(-c3ccc(Cl)c(O)c3)c(-c3ccncc3)[nH]2)CCCCC1` were 3.72%, 2.75% and 0.55%.
Taken in the same sequence, the figures for `Cc1cc(=NN=Cc2ccc(Cl)cc2)c2cccc(C)c2[nH]1` were 10.4%, 9.15% and 6.63%.
For the compound `COc1ccc2nccc([C@@H](O)CN3CCC(NCc4ccc5c(n4)NCCC5)CC3)c2c1`, the results for the inhibition in assay [1], in assay [2] and in assay [3] were 6.88%, 6.43% and 6.5%, respectively.
The like results for `COc1ccc(Nc2nc(C)cc(NC3CCCC3)n2)cc1` were, in that order, 29.2%, 26.2% and 17.7%.
Regarding `CCCC(C(=O)OCCNC)(c1ccccc1)c1ccccc1`, the results for the inhibition in assay [1], in assay [2] and in assay [3] were 1.4%, 0.51% and 0.81%, respectively.
For `O=C(/C=C/c1ccc(Cl)c(Cl)c1)NCCCCCN1CCC(NC(=O)Nc2cccc(C(F)(F)F)c2)CC1`, the inhibition in assay [1] is -1.91%; in assay [2] it was -0.93%.
The like results for `O=C(Nc1cccc(CN2CCCN(Cc3cccc(O)c3)CC2)c1)c1cc2ccccc2s1` were, in that order, -0.14% and -0.1%.
On to `Cc1cccc2nc(-c3ccc(-c4ccc(CN5CCC(C(N)=O)CC5)cc4)s3)[nH]c12`, for which the inhibition came out at 10.9% in assay [1], 9.37% in assay [2] and 8.95% in assay [3].
Regarding `Cc1cccc2nc(-c3ccc(-c4cccc(CNCCN(C)C)c4)cc3)[nH]c12`, the inhibition amounted to 3.31% in assay [1], 2.84% in assay [2] and 0.95% in assay [3].
Taken in the same sequence, the figures for `Cc1ccc(Cl)cc1N1CCN(CCCNC(=O)C2CCN(c3nc4ccccc4[nH]3)CC2)CC1` were 4.49%, 5.2% and 5.6%.
Turning to `COc1ccccc1N1CCN(C(C(=O)NCc2ccc3c(c2)OCO3)c2ccc(C)cc2)CC1` (stereo unspecified), the inhibition in assay [1] is -0.94%; in assay [2] it was -0.2%.
On to `COc1ccc(-c2cccc(NC(=O)c3cccc(Cl)c3)c2)cc1CN1CCNCC1`, for which the values for the inhibition in assay [1], in assay [2] and in assay [3] were 2.8%, 2.6% and -0.77%, respectively.
Take `Cc1ccc(NC(=O)N2CCCN(CCCCCNC(=O)/C=C/c3ccc(Cl)c(Cl)c3)CC2)cc1`: the inhibition in assay [1] is -1.97%; in assay [2], -0.68%.
In the case of `O=c1c2sc(-c3ccc(Cl)cc3)cc2ncn1Cc1ccc(OCCN2CCCC2)c2ccccc12`, the results for the inhibition in assay [1], in assay [2] and in assay [3] were 4.34%, 2.61% and 1.85%, respectively.
Taken in the same sequence, the figures for `Cc1cccc2nc(-c3ccc(-c4ccc(CN5CCN(CCO)CC5)cc4)s3)[nH]c12` were 10.6%, 8.8% and 7.69%.
Taken in the same sequence, the figures for `CCc1c(CCNCCCCCCNCCc2ccc3c(c2C)OCO3)ccc2c1OCO2` were 8.6%, 5.13% and 10.6%.
Turning to `O=[N+]([O-])c1ccc(-n2nc(-c3cccnc3)n(Cc3ccco3)c2=S)c(Cl)c1`, the inhibition was 1.31% in assay [1] and -1.09% in assay [2].
Regarding `O=C(Nc1ccc(Cl)cc1)c1ccc(CN2CCCN(Cc3cccc(F)c3)CC2)cc1`, the inhibition is -0.02% in assay [1], 5.11% in assay [2] and 3.31% in assay [3].
Consider `N=C(N)NC(=O)Nc1cc(F)c(Cl)c(Cl)c1`, for which the values for the inhibition in assay [1], in assay [2] and in assay [3] were 12.8%, 10.5% and 6.35%, respectively.
For the compound `CCCCCCN1CCC(CNCc2cccc(Cl)c2)CC1`, the inhibition was 1.66% in assay [1], 2.08% in assay [2] and 1.97% in assay [3].
The like results for `CCN(CC)CCN(CCN(CC)CC)c1ccc2c(c1)Sc1c(Cl)ccc(Cl)c1S2` were, in that order, 1.42%, 6.29% and 3.91%.
Turning to `Cc1ccc(NC(=O)N2CCCN(CCCCCNC(=O)/C=C/c3ccc(Cl)c(Cl)c3)CC2)cc1C`, the inhibition in assay [1] was -0.69%; in assay [2], -1.17%.
For `COc1ccc2nccc([C@@H](O)CN3CCC(NCc4cc5ccc(Cl)cc5[nH]4)CC3)c2c1`, the inhibition is 9.64% in assay [1], 12.1% in assay [2] and 4.6% in assay [3].
Taken in the same sequence, the figures for `NCCNc1ccnc2cc(Cl)ccc12` were 0.54%, 1.61% and 1.05%.
The like results for `N#CC(c1cccc(Cl)c1)c1ccc2c(C(F)(F)F)cc(C(F)(F)F)nc2n1` (stereo unspecified) were, in that order, 9.02%, 7.47% and 6.02%.
Take `O=C(NCC(=O)N1CCC[C@H]1C(=O)O)[C@@H](Cc1ccccc1)NC(=O)[C@@H]1CCCN1C(=O)CCCc1ccc(O)cc1`: the inhibition in assay [1] is -2.68%.
On to `CCCC(C)NC(=O)/C=C/c1ccccc1-c1cccc(OC)c1` (stereo unspecified), for which the inhibition is -0.91% in assay [1] and -0.01% in assay [2].
Taken in the same sequence, the figures for `CC(C)c1ccc(CN2CCC(CNC(=O)c3cc(-c4cccc(F)c4)cs3)C2)cc1` (stereo unspecified) were 0.2% and -1.08%.
In the case of `OCc1ccc2nc3c(cc2c1)-c1cccc2cccc-3c12`, the values for the inhibition in assay [1], in assay [2] and in assay [3] were 3.6%, 1.82% and 2.11%, respectively.
Take `CCCC(CNCc1cccc(OCC)c1)CNc1cc(=O)c2ccccc2[nH]1` (stereo unspecified): the inhibition in assay [1] was -0.5%; in assay [2], -0.45%.

These data come from ChEMBL document CHEMBL3433997, “St. Jude Leishmania screening dataset” (2016).
